The nature of the test: probe aWnt5a binding to arrayed compounds – biochemical, biotinylated probe, 635/667 nm fluorescence, primary screen (AID 1113).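 Also: score merges 667 nm fluorescence intensity with signal-to-noise per printed feature.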 To be noted: small-molecule microarray, higher = more signal.
`CC(C)(C)N1CC=CC23O[C@@H]4/C=C\CCCOC(=O)C4[C@H]2C(=O)N(CCCO)[C@@H]3C1=O` (stereo partly drawn) returned a composite z-score of -0.172.

`Cc1ccc(S[C@]2(C(=O)NCCCN(C)C)CC(=O)N(C3Cc4ccccc4C3)[C@@H]2c2ccc(CO)cc2I)cc1`: the composite z-score was 0.0792.

Molecule `CCOc1cc(C(O)C2C=CC3C(=O)N(c4ccccc4)C(=O)C3N2Nc2ccccc2F)ccc1O` (stereo not drawn) registered a composite z-score of 0.302.

`Cc1ccc(F)cc1S(=O)(=O)N[C@H]1CCN(Cc2ccc(OC(C)C)cc2)C1` displayed a composite z-score of -0.187.

`COC(=O)C(CC#Cc1ccc2c(c1)[C@]1(C(=O)N2)[C@H](c2ccc(OCCO)cc2)N2[C@H](c3ccccc3)[C@H](c3ccccc3)OC(=O)[C@H]2[C@@H]1C(=O)N1CCCCCCC1)C(=O)OC` yielded a composite z-score of 1.25.

For `[N-]=[N+]=Nc1ccccc1C[C@]1(C(=O)N2CCOCC2)N=C(c2ccc(OCCCO)cc2)O[C@H]1c1ccccc1N=[N+]=[N-]`, the composite z-score is 0.145.

`O=C(NC1CC1)[C@@H]1c2ccccc2C(=O)N(Cc2ccc(OC(F)(F)F)cc2)[C@H]1c1ccc(CO)cc1`: the composite z-score was -0.0758.

`CN(C)CCCC[C@@H]1NC(=O)[C@H]2C[C@@H](C(=O)O)[C@@H](c3ccc(O)cc3)N2C1=O` displayed a composite z-score of 0.866.

Consider `CO[C@H]1O[C@H](CO)[C@@H](OC(=O)Nc2ccccc2)[C@H](OC(=O)Nc2ccccc2)[C@H]1OC(=O)Nc1ccccc1`, for which the composite z-score was 0.0519.

As to `[N-]=[N+]=NCc1ccccc1[C@@H]1OC(c2ccc(OCCCO)cc2)=N[C@]1(Cc1ccccc1N=[N+]=[N-])C(=O)O`, the composite z-score came out at 0.496.

In the case of `CC(C)=CCCC(C)=CC(O)C1C=CC2C(=O)NC(=O)C2N1Nc1ccc(Cl)cc1Cl` (stereo not drawn), the composite z-score is -0.0327.

With `CC(C)C(=C=CC[C@H](O)c1ccccc1OCCO)C[C@H](O)c1cc(Cl)cc(Cl)c1O`, the composite z-score was -0.106.

On to `COc1ccc(C(=O)Nc2ccc3c(c2)[C@@]2(O[C@H](CCO)[C@@H]([Si](C)(C)c4ccc(OC)cc4)[C@@H]2C)C(=O)N3Cc2ccccc2)cc1`, for which the composite z-score was -0.0599.

`CC(C)(C)OC(=O)CC[C@@]1(C(=O)NCCN2CCOCC2)N=C(c2ccc(OCCCO)cc2)O[C@@H]1c1ccccc1CN=[N+]=[N-]` registered a composite z-score of 0.0219.

Molecule `CC(C)C(CO)N1C(=O)[C@@H]2C3C(=O)OCCC/C=C\[C@H]3OC23C=CCN(Cc2ccccc2)C(=O)[C@@H]13` (stereo partly drawn) yielded a composite z-score of -0.0643.

For the molecule `COC(=O)C(CC#Cc1ccc2c(c1)[C@]1(C(=O)N2)[C@H](C(=O)N2CCc3cc(OC)c(OC)cc3C2)[C@H]2C(=O)O[C@H](c3ccccc3)[C@H](c3ccccc3)N2[C@@H]1c1ccccc1OCCO)C(=O)OC`, the composite z-score is -0.0161.

The molecule `CC(C)=CCCC=C(C)C(O)C1C=CC2C(=O)N(c3ccccc3)C(=O)C2N1Nc1ccc(C#N)cc1` (stereo not drawn) yielded a composite z-score of -0.0459.

The molecule `C=CCC(OC(C)=O)[C@@H]1[C@@H](N(Cc2cccc3ccccc23)C(=O)Cc2ccc(OC)cc2)c2cc(OCCCO)ccc2N1C(=O)Cc1ccc2ccccc2c1` (stereo partly drawn) registered a composite z-score of -0.216.

`CN1C(=O)C2C=CC(C(O)c3ccc(-c4ccccc4)s3)N(NC(=O)OC(C)(C)C)C2C1=O` (stereo not drawn) displayed a composite z-score of 0.055.

The molecule `COC(=O)[C@@]1(Cc2ccccc2)N=C(c2ccc(OCCCO)cc2)O[C@H]1c1ccccc1CN=[N+]=[N-]` registered a composite z-score of -0.0792.

For the molecule `COc1ccc([Si](C)(C)[C@H]2[C@H](CC(=O)N3Cc4ccccc4C[C@H]3CO)O[C@@]3(C(=O)N(C)c4ccccc43)[C@@H]2C)cc1`, the composite z-score is -0.124.

`C=CCC(OC(C)=O)[C@@H]1[C@@H](N(Cc2cc3ccccc3o2)C(=O)c2cccc3ccccc23)c2cc(OCCCO)ccc2N1C(=O)c1ccc2ccccc2n1` (stereo partly drawn): the composite z-score was -0.0346.

Turning to `CCOC(=O)C[C@H]1[C@H](OC(=O)c2ccccc2-c2ccccc2)[C@@H](NC(=O)C2CCCCC2)c2cc(OCCCO)ccc2N1C(=O)c1ccc2ccccc2n1`, the composite z-score is -0.0087.

`O=C1C2C=CC(C(O)C3CCCCC3)N(n3cnnc3)C2C(=O)N1Cc1ccccc1` (stereo not drawn) registered a composite z-score of 0.0914.

For the molecule `C=CCOC(=O)[C@@H]1[C@H]2C(=O)O[C@H](c3ccccc3)[C@H](c3ccccc3)N2[C@H](c2ccc(OCCOC(=O)[C@H]3C[C@H]4C(=O)N[C@@H](CCCCN(C)C)C(=O)N4[C@H]3c3ccc(O)cc3)cc2)[C@@]12C(=O)Nc1ccc(I)cc12`, the composite z-score stood at 0.0317.

As for `O=C1C[C@]2(c3ccc([N+](=O)[O-])cc3)C(=O)N(C3CC3)c3cc(CO)ccc3[C@H]2N1C1CCCCC1`, the composite z-score was -0.178.

Take `CN(C)CCCNC(=O)[C@@]1(Cc2ccccc2I)c2ccccc2C(=O)N(C2CCCCC2)[C@H]1c1ccc(CO)cc1`: the composite z-score was -0.0057.

`C=CCC(OC(C)=O)[C@@H]1[C@@H](N(Cc2cccc3ccccc23)C(=O)c2ccc(-c3ccccc3)cc2)c2cc(OCCCO)ccc2N1C(=O)Cc1ccc2ccccc2c1` (stereo partly drawn) came in with a composite z-score of 0.0399.

The record behind these values is PubChem BioAssay.
